This passage reports activation, Potency and viability results from PubChem BioAssay (NCATS).

Test [1] addresses Cellular tumor antigen p53 (Homo sapiens) (UniProt P04637). As to the kind of experiment: Primary qHTS for small molecule compounds that upregulate eGFP-tagged delta133p53alpha (in N-terminal) cells. (AID 2060322).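 Further: cells pre-induced with doxycycline then dosed without doxycycline; series mostly up to about 56 µM; 0% = DMSO vehicle and 100% = reference activator; nearly all actives have a fitted effect of over 75% in size.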 The settings on record: NCI-H358 eGFP-delta133p53alpha fluorescence, 24 h; activation: stronger effect = higher value. In a few lines:
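NCI-H358 cells pre-induced 24 h with 10 ng/ml doxycycline for eGFP-delta133p53alpha, plated dox-free and exposed 24 h at 37C to titrated compounds. Fixed, Hoechst-stained; gated GFP peak intensity by laser scanning cytometry, normalized to DMSO (0%) and 57.5 uM 5-azacytidine (100%).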

The target is the same in test [2]. The test is described as follows: Primary qHTS for small molecule compounds that upregulate eGFP-tagged delta133p53alpha (in C-terminal) cells. (AID 2060324). Further: potency means the concentration at half of the fitted maximal effect. In a few lines:
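Concentration-response screen: compounds titrated onto pre-induced NCI-H358 D133p53a-eGFP cells, incubated one day, fixed with 3.5% PFA. Per-cell GFP peak intensity was gated, then normalized against intraplate controls.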

Test [3] deals with Aldehyde dehydrogenase, mitochondrial (Homo sapiens) (UniProt P05091). The test is described as follows: qHTS for Inhibitors of the Aldehyde Dehydrogenase Family (ALDH2) Validation screens (AID 2061302; active means well fitted inhibition curve with a large enough effect; title and protocol of this record describe different tests; further: potency means the concentration at half of the fitted maximal effect).
For test [4] the target is unchanged. As to the kind of experiment: qHTS for Inhibitors of the Aldehyde Dehydrogenase Family (ALDH2) Confirmatory screens (AID 2061303; active means well fitted inhibition curve with a large enough effect; title and protocol of this record describe different tests; further: nearly all actives have a fitted effect of over 45% in size; further: potency means the concentration at half of the fitted maximal effect).
Test [5] has as its target Retinal dehydrogenase 2 (Homo sapiens) (UniProt O94788). The test is described as follows: qHTS for Inhibitors of the Aldehyde Dehydrogenase Family (ALDH1A2) Confirmation screens (AID 2061314). Further: nearly all actives have a fitted effect of over 65% in size. Further: potency means the concentration at half of the fitted maximal effect.
Test [6] is described as follows: qHTS for Inhibitors of the Aldehyde Dehydrogenase Family (ALDH1A2, ALDH1A3, ALDH2, ALDH3A1) (AID 2061307). Further: nearly all actives have a fitted effect of over 50% in size.
The target of test [7] is Retinaldehyde dehydrogenase 3 (Homo sapiens) (UniProt P47895). As to the kind of experiment: qHTS for Inhibitors of the Aldehyde Dehydrogenase Family (ALDH1A3) Confirmatory screens (AID 2061311). Further: nearly all actives have a fitted effect of over 60% in size. Further: potency means the concentration at half of the fitted maximal effect.
Test [8] deals with Aldehyde dehydrogenase 1A1 (Homo sapiens) (UniProt P00352). As to the kind of experiment: qHTS for Inhibitors of the Aldehyde Dehydrogenase Family (ALDH1A1) Confirmatory screens (AID 2061316). Further: nearly all actives have a fitted effect of over 65% in size. Further: potency means the concentration at half of the fitted maximal effect.
Test [9] is described as follows: BET inhibitor-based combinations targeting novel dependencies in MECOM-rearranged (r) AML: SET-2 cell line (AID 2202231).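 Further: plate controls were DMSO treated cells for no effect and wells without cells for full effect; nearly all actives have a fitted effect of over 35% in size.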 The note with it: SET-2 AML cells viability, CellTiter-Glo luminescence, 48 h; viability: stronger effect = lower value, series mostly up to about 46 µM. The gist of the method:
(§1)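 Here, 11-point titrations of each agent were applied to 500 seeded cells and incubated 48 hr; CellTiter-Glo signal, scaled against DMSO and empty wells, was integrated as AUC, then Z-scored within the individual line.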

The nature of test [10]: BET inhibitor-based combinations targeting novel dependencies in MECOM-rearranged (r) AML: OCI-AML3 cell line (AID 2202232).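 Further: series mostly up to about 46 µM; plate controls were DMSO vehicle wells for no effect and wells without cells for full effect; nearly all actives have a fitted effect of over 35% in size.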 The settings on record: Potency: OCI-AML3 viability. The gist of the method:
as §1

Test [11] is described as follows: BET inhibitor-based combinations targeting novel dependencies in MECOM-rearranged (r) AML: MV-4-11 cell line (AID 2202233).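 Further: plate controls were DMSO for no effect and blank wells for full effect; nearly all actives have a fitted effect of over 45% in size.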 The gist of the method:
(§2)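 Normalized to DMSO and empty-well controls, the luminescence data from CellTiter-Glo after 48 hr drug exposure were fitted across 11 concentrations. Reported metrics are area under the dose-response curve and its Z-transformed form.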

The nature of test [12]: BET inhibitor-based combinations targeting novel dependencies in MECOM-rearranged (r) AML: HNT-34 cell line (AID 2202234).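 Further: plate controls were vehicle wells for no effect and cell-free wells for full effect; nearly all actives have a fitted effect of over 35% in size.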 The gist of the method: as §2
Test [13] can be described thus: BET inhibitor-based combinations targeting novel dependencies in MECOM-rearranged (r) AML: UCSD-AML1 cell line (AID 2202235).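 Further: series mostly up to about 46 µM; plate controls were DMSO vehicle wells for no effect and blank wells for full effect; nearly all actives have a fitted effect of over 40% in size.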 In a few lines:
as §2

Test [14] can be described thus: BET inhibitor-based combinations targeting novel dependencies in MECOM-rearranged (r) AML: AML-191 cell line (AID 2202236;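 further: plate controls were vehicle wells for no effect and wells without cells for full effect; nearly all actives have a fitted effect of over 35% in size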). The gist of the method: as §1
The nature of test [15]: BET inhibitor-based combinations targeting novel dependencies in MECOM-rearranged (r) AML: AML-194 cell line (AID 2202237;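 further: plate controls were vehicle wells for no effect and wells without cells for full effect; nearly all actives have a fitted effect of over 40% in size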). In a few lines: as §1
Test [16] addresses Retinaldehyde dehydrogenase 3 (Homo sapiens) (UniProt P47895). As to the kind of experiment: qHTS for Inhibitors of the Aldehyde Dehydrogenase Family (ALDH1A3) Validation screen (AID 2061312). Further: on the % scale 0 is the no-effect control and ±100 the full control effect; nearly all actives have a fitted effect of over 45% in size.
For test [17], the target named is Aldehyde dehydrogenase, mitochondrial (Homo sapiens) (UniProt P05091). As to the kind of experiment: qHTS for Inhibitors of the Aldehyde Dehydrogenase Family (ALDH2) Primary screen (AID 2061308).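 Further: plate controls were vehicle for no effect and reference inhibitor for full effect; nearly all actives have a fitted effect of over 55% in size.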
Test [18] concerns the target Retinaldehyde dehydrogenase 3 (Homo sapiens) (UniProt P47895). As to the kind of experiment: qHTS for Inhibitors of the Aldehyde Dehydrogenase Family (ALDH1A3) Primary screen (AID 2061315).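 Further: plate controls were DMSO vehicle for no effect and reference inhibitor for full effect.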

Molecules are shown by their SMILES. Values joined by “and” are separate entries in the source; they are usually repeats but may differ in a detail not shown here. Equal entries are not always repeated. Results filed as inconclusive are left out. A number with no mark means an inactive call. Active and inactive are the calls of the source. Unless noted, the call rests on the fitted dose curve; in most records, active means well fitted curve in the direction sought with a large enough effect; inconclusive means small, poorly fitted or top-dose-only effect, or another doubt; inactive means no such curve, though single readings can be large; an effect the other way counts as inactive or inconclusive.

Chain of Cellular tumor antigen p53 (Homo sapiens) (P04637 whole entry, looked up): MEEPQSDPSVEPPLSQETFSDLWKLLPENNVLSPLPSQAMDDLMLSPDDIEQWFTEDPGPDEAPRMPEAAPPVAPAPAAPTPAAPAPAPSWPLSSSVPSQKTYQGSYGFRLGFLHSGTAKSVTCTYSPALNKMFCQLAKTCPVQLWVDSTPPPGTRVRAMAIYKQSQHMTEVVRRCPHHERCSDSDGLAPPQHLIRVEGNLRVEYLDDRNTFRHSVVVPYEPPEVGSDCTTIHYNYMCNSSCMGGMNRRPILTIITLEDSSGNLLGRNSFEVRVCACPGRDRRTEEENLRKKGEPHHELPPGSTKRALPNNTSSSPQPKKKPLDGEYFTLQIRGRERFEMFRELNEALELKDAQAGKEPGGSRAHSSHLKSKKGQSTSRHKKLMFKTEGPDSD

Regarding `Oc1ccc(Cn2cc[nH]c2=S)cc1`, the activation in test [1] was -47.8%. The Potency entry in test [2], in test [3], in test [4] and in test [5] was “inactive” each time.

In the case of `NC(=O)c1cc[n+](CC2=C(C(=O)O)N3C(=O)[C@@H](NC(=O)[C@@H](c4ccccc4)S(=O)(=O)[O-])[C@H]3SC2)cc1`, in test [1], the activation is -28.8%. Besides, the Potency entry in test [2], in test [3], in test [6], in test [7] and in test [5] was “inactive” in each case.

In the case of `O=NN(CCCl)C(=O)NCCCl`, in test [1], the activation is -1.09% and 45.2%. The Potency result in test [2], in test [3], in test [10], in [11], in test [12] and in test [13] was “inactive” throughout. Also, the Potency result in [14] and in [15] was “inactive” throughout. Besides, the Potency is 15.8 µM (active) in test [4], 12.7 µM (active) in test [7] and 22.5 µM (active) in test [8]. In addition, in [9], the viability is 104%.

With `CCc1ccc(/C=C2/SC(=S)NC2=O)cc1`, the activation in test [1] is -0.0291%. For the same compound, the Potency result in [2], in [3], in [6], in test [7], in test [16] and in test [5] was “inactive” in each case. In addition, the Potency result in [10], in [11], in test [12], in test [13], in test [14] and in test [15] was “inactive” throughout. For the same compound, the viability in test [9] was 89.4%.

With `Cc1cc(O)c2c(c1)C(=O)c1cc(O)cc(O)c1C2=O`, the activation in test [1] was -1.13% and -38%. In addition, the Potency was 26.9 µM (active) in [2]; 3.16 µM (active) in test [3]; 0.712 µM (active) in [4]; 11.3 µM (active) in test [7]; 6.34 µM (active) in [5]; 2.52 µM (active) in test [8]. Also, the Potency result in [11] and in test [13] was “inactive” in each case.

On to `N.N.N.N.N.N.N.N.N.N.N.N.N.N.O.O.[Ru+4].[Ru+5].[Ru+5]`, for which the activation in test [1] was 4.58%. Further, the Potency entry in test [2], in test [3], in test [4], in [6] and in [8] was “inactive” throughout.

Regarding `O=C(O)/C(=C/c1c(C(=O)O)[nH]c2cc(Cl)cc(Cl)c12)c1ccccc1`, the activation in [1] is 12.5%. The Potency entry in test [2], in [3], in test [7] and in test [16] was “inactive” in each case. The Potency in test [6] is 11.3 µM (active).

Consider `NC(=S)c1ccc[n+]([C@@H]2O[C@@H](COP(=O)([O-])OP(=O)(O)OC[C@H]3O[C@@H](n4cnc5c(N)ncnc54)[C@H](OP(=O)(O)O)[C@@H]3O)C(O)C2O)c1` (stereo partly specified), for which the activation in test [1] was -2.21%. The Potency entry in test [2], in test [3] and in [4] was “inactive” each time. The Potency in test [6] is 20.1 µM (active); in test [8], 25.2 µM (active).

Regarding `N=C(N)c1ccc(N)cc1`, the activation in [1] was -28.3%. Moreover, the Potency result in [2], in test [3], in [4], in [6] and in test [5] was “inactive” each time.

As to `CC(CN1c2ccccc2Sc2ccccc21)N(C)C` (stereo unspecified), the activation in test [1] is -20.9% and -2.49%. Moreover, the Potency result in [2] and in test [3] was “inactive” throughout.

With `Cc1scc2c1N(C(=O)CN1CCN(C)CC1)c1ccccc1NC2=O`, the activation in test [1] is -13.4% and -3.34%. In addition, the Potency result in test [2], in [3], in [4], in test [6], in test [7] and in [5] was “inactive” each time.

`CCN1C(=O)C=CC1=O`: the activation in test [1] is -15.7%. For the same compound, the Potency result in test [2], in test [4], in [6], in test [7], in test [5] and in test [8] was “inactive” each time. Moreover, the Potency in test [3] was 12.6 µM (active).

For the compound `COc1cc2c(CCNC(C)=O)c[nH]c2cc1Cl`, the activation in test [1] is -18.2%. Moreover, the Potency result in [2], in test [3], in test [6], in [7] and in [5] was “inactive” each time.

As to `CC1=C(C)C(=O)C(CCCCC#CCCCC#CCO)=C(C)C1=O`, in [1], the activation was 18.6% and 0.426%. In addition, the Potency entry in [2] is “inactive”. In addition, the Potency is 5.01 µM (active) in test [3]; 4.49 µM (active) in test [4]; 7.12 µM (active) in test [6]; 0.504 µM (active) in test [7]; 1.27 µM (active) in test [8].

With `COc1ccc(/C=C/c2nc(NCCCN(C)C)c3ccccc3n2)cc1`, the activation in [1] was -29.6%. Further, the Potency result in test [2], in [3] and in [6] was “inactive” throughout.

Turning to `CCCn1cnc2c1c(=O)n(CCCCC(C)=O)c(=O)n2C`, in [1], the activation was 0.837% and -17.3%. Also, the Potency entry in [2], in [3], in [4], in [6], in test [7] and in test [16] was “inactive” in each case. The Potency entry in test [5] and in test [8] was “inactive” each time.

Turning to `Cc1nn(-c2ccccc2)c(C)c1/C=N/N1CCN(Cc2ccccc2)CC1`, the activation in test [1] is -13.7% and -4.24%. In addition, the Potency entry in test [2], in test [3], in test [17], in test [16] and in test [18] was “inactive” each time.
